# Measurements reported in the supplement of paper PMC8728848.
# The sample as a whole holds a higher share of the strongest signals than the screen did.
# Key:
# Test in all cases: glycan array binding signal (z-score within array); higher = stronger binding
# Conditions in all cases: glycan notation: IUPAC condensed, linker removed
# [1] = molecular target: Fuc(a1-2)Gal(b1-3)GalNAc(b1-3)Gal(a1-4)Gal(b1-4)Glc
# Summary of the method: (§1)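 The binding signal is a Z-score computed within each array and averaged over linkers. Arrays of the same protein sequence at different concentrations or buffers were also averaged together. Data originate from 3228 arrays in the Consortium for Functional Glycomics database, kept only where the protein sequence was available.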
# [2] = molecular target: Fuc(a1-2)Gal(b1-3)[Fuc(a1-4)]GlcNAc(b1-3)[Gal(b1-4)GlcNAc(b1-6)]Gal(b1-4)Glc
# Summary of the method: as §1
# [3] = molecular target: Fuc(a1-2)Gal(b1-4)[Fuc(a1-3)]GlcNAc(b1-3)GalNAc
# Summary of the method: as §1
# [4] = molecular target: Fuc(a1-2)Gal6S(b1-4)Glc6S
# Summary of the method: as §1
# [5] = molecular target: Fuc(a1-2)[Gal(a1-3)]Gal(b1-4)GlcNAc(b1-2)Man
# Summary of the method: as §1
# [6] = molecular target: Fuc(a1-2)[Gal(a1-3)]Gal(b1-4)GlcNAc(b1-6)GalNAc
# Summary of the method: as §1
# [7] = molecular target: Fuc(a1-2)[Gal(a1-3)]Gal(b1-4)[Fuc(a1-3)]GlcNAc(b1-3)GalNAc
# Summary of the method: as §1
# [8] = molecular target: Fuc(a1-3)[GalNAc(b1-4)]GlcNAc
# Summary of the method: as §1
# [9] = molecular target: Gal(a1-3)Gal(b1-4)GlcNAc(b1-2)Man
# Summary of the method: as §1
# [10] = molecular target: Gal(a1-3)Gal(b1-4)[Fuc(a1-3)]GlcNAc(b1-2)Man(a1-3)[Gal(a1-3)Gal(b1-4)[Fuc(a1-3)]GlcNAc(b1-2)Man(a1-6)]Man(b1-4)GlcNAc(b1-4)GlcNAc
# Summary of the method: as §1
# [11] = molecular target: Gal(b1-3)GlcNAc(a1-6)Gal(b1-4)GlcNAc
# Summary of the method: as §1
# [12] = molecular target: Gal(b1-3)GlcNAc(b1-6)GalNAc
# Summary of the method: as §1
# [13] = molecular target: Gal(b1-3)[Fuc(a1-4)]GlcNAc
# Summary of the method: as §1
# [14] = molecular target: Gal(b1-4)GlcNAc(b1-3)Gal(b1-4)GlcNAc(b1-2)Man(a1-3)[Gal(b1-4)GlcNAc(b1-3)Gal(b1-4)GlcNAc(b1-2)Man(a1-6)]Man(b1-4)GlcNAc(b1-4)GlcNAc
# Summary of the method: as §1
# [15] = molecular target: Gal(b1-4)GlcNAc(b1-3)Gal(b1-4)GlcNAc(b1-2)[Gal(b1-4)GlcNAc(b1-3)Gal(b1-4)GlcNAc(b1-6)]Man(a1-6)[Gal(b1-4)GlcNAc(b1-3)Gal(b1-4)GlcNAc(b1-2)Man(a1-3)]Man(b1-4)GlcNAc(b1-4)[Fuc(a1-6)]GlcNAc
# Summary of the method: as §1
# [16] = molecular target: Gal(b1-4)GlcNAc(b1-3)Gal(b1-4)GlcNAc(b1-3)Gal(b1-4)GlcNAc(b1-2)Man(a1-3)[Gal(b1-4)GlcNAc(b1-3)Gal(b1-4)GlcNAc(b1-3)Gal(b1-4)GlcNAc(b1-2)Man(a1-6)]Man(b1-4)GlcNAc(b1-4)GlcNAc
# Summary of the method: as §1
# [17] = molecular target: Gal(b1-4)GlcNAc(b1-3)Gal(b1-4)GlcNAc(b1-3)Gal(b1-4)GlcNAc(b1-2)[Gal(b1-4)GlcNAc(b1-3)Gal(b1-4)GlcNAc(b1-3)Gal(b1-4)GlcNAc(b1-6)]Man(a1-6)[Gal(b1-4)GlcNAc(b1-3)Gal(b1-4)GlcNAc(b1-3)Gal(b1-4)GlcNAc(b1-2)Man(a1-3)]Man(b1-4)GlcNAc(b1-4)[Fuc(a1-6)]GlcNAc
# Summary of the method: as §1
# [18] = molecular target: Gal(b1-4)GlcNAc(b1-3)Gal(b1-4)GlcNAc(b1-3)[Gal(b1-4)GlcNAc(b1-3)Gal(b1-4)GlcNAc(b1-6)]GalNAc
# Summary of the method: as §1
# [19] = molecular target: Gal(b1-4)GlcNAc(b1-3)Gal(b1-4)GlcNAc(b1-6)[Gal(b1-3)]GalNAc
# Summary of the method: as §1
# [20] = molecular target: Gal(b1-4)GlcNAc(b1-3)[Gal(b1-4)GlcNAc(b1-6)]GalNAc
# Summary of the method: as §1
# [21] = molecular target: Gal(b1-4)GlcNAc(b1-6)Gal(b1-4)GlcNAc(b1-6)GalNAc
# Summary of the method: as §1
# GalNAc(a1-3)GalNAc = molecular target: GalNAc(a1-3)GalNAc
# Summary of the method: as §1
# GalNAc(b1-3)Gal = molecular target: GalNAc(b1-3)Gal
# Summary of the method: as §1
# GalNAc3S(b1-4)GlcNAc3S = molecular target: GalNAc3S(b1-4)GlcNAc3S
# Summary of the method: as §1
# Glc(a1-4)Glc = molecular target: Glc(a1-4)Glc
# Summary of the method: as §1
# [22] = molecular target: GlcNAc(b1-3)Gal(b1-4)GlcNAc(b1-3)Gal(b1-4)GlcNAc(b1-2)Man(a1-3)[GlcNAc(b1-3)Gal(b1-4)GlcNAc(b1-3)Gal(b1-4)GlcNAc(b1-2)Man(a1-6)]Man(b1-4)GlcNAc(b1-4)GlcNAc
# Summary of the method: as §1
# [23] = molecular target: GlcNAc(b1-3)Gal(b1-4)GlcNAc(b1-3)Gal(b1-4)GlcNAc(b1-2)[GlcNAc(b1-3)Gal(b1-4)GlcNAc(b1-3)Gal(b1-4)GlcNAc(b1-6)]Man(a1-6)[GlcNAc(b1-3)Gal(b1-4)GlcNAc(b1-3)Gal(b1-4)GlcNAc(b1-2)Man(a1-3)]Man(b1-4)GlcNAc(b1-4)[Fuc(a1-6)]GlcNAc
# Summary of the method: as §1
# [24] = molecular target: GlcNAc(b1-3)Gal(b1-4)GlcNAc(b1-3)Gal(b1-4)GlcNAc(b1-3)Gal(b1-4)GlcNAc(b1-3)Gal(b1-4)GlcNAc(b1-2)Man(a1-3)[GlcNAc(b1-3)Gal(b1-4)GlcNAc(b1-3)Gal(b1-4)GlcNAc(b1-3)Gal(b1-4)GlcNAc(b1-3)Gal(b1-4)GlcNAc(b1-2)Man(a1-6)]Man(b1-4)GlcNAc(b1-4)[Fuc(a1-6)]GlcNAc
# Summary of the method: as §1
# [25] = molecular target: GlcNAc(b1-3)Gal(b1-4)GlcNAc(b1-6)[Gal(b1-3)]GalNAc
# Summary of the method: as §1
# GlcNAc(b1-3)GalNAc = molecular target: GlcNAc(b1-3)GalNAc
# Summary of the method: as §1
# [26] = molecular target: GlcNAc(b1-3)[GlcNAc(b1-6)]GlcNAc(b1-4)GlcNAc
# Summary of the method: as §1
# [27] = molecular target: GlcNAc(b1-4)[GlcNAc(b1-6)]GalNAc
# Summary of the method: as §1
# [28] = molecular target: GlcNAc6S(b1-3)Gal(b1-4)GlcNAc
# Summary of the method: as §1
# Man(a1-2)Man(a1-3)Man = molecular target: Man(a1-2)Man(a1-3)Man
# Summary of the method: as §1
# [29] = molecular target: Man(a1-2)Man(a1-3)[Man(a1-2)Man(a1-6)]Man(a1-6)[Man(a1-2)Man(a1-2)Man(a1-3)]Man
# Summary of the method: as §1
# [30] = molecular target: Man(a1-3)[Man(a1-6)]Man(a1-6)[Man(a1-2)Man(a1-3)]Man(b1-4)GlcNAc(b1-4)GlcNAc
# Summary of the method: as §1
# [31] = molecular target: Man(a1-3)[Man(a1-6)]Man(a1-6)[Man(a1-3)]Man(b1-4)GlcNAc(b1-4)GlcNAc
# Summary of the method: as §1
# [32] = molecular target: Neu5Ac(a2-3)Gal(b1-3)GlcNAc
# Summary of the method: as §1
# [33] = molecular target: Neu5Ac(a2-3)Gal(b1-4)GlcNAc(b1-3)Gal(b1-4)GlcNAc(b1-3)Gal(b1-4)GlcNAc(b1-2)Man(a1-3)[Neu5Ac(a2-3)Gal(b1-4)GlcNAc(b1-3)Gal(b1-4)GlcNAc(b1-3)Gal(b1-4)GlcNAc(b1-2)Man(a1-6)]GalNAc
# Summary of the method: as §1
# [34] = molecular target: Neu5Ac(a2-3)Gal(b1-4)GlcNAc(b1-3)Gal(b1-4)GlcNAc(b1-3)GalNAc
# Summary of the method: as §1
# [35] = molecular target: Neu5Ac(a2-3)Gal(b1-4)[Fuc(a1-3)]GlcNAc(b1-3)GalNAc
# Summary of the method: as §1
# Neu5Ac(a2-6)Gal = molecular target: Neu5Ac(a2-6)Gal
# Summary of the method: as §1
# [36] = molecular target: Neu5Ac(a2-6)Gal(b1-4)GlcNAc(b1-3)Gal(b1-4)GlcNAc(b1-3)Gal(b1-4)GlcNAc
# Summary of the method: as §1
# [37] = molecular target: Neu5Ac(a2-6)Gal(b1-4)GlcNAc(b1-3)Gal(b1-4)GlcNAc(b1-3)Gal(b1-4)GlcNAc(b1-2)Man(a1-3)[Neu5Ac(a2-6)Gal(b1-4)GlcNAc(b1-3)Gal(b1-4)GlcNAc(b1-3)Gal(b1-4)GlcNAc(b1-2)Man(a1-6)]GalNAc
# Summary of the method: as §1
# [38] = molecular target: Neu5Ac(a2-6)Gal(b1-4)GlcNAc(b1-3)Gal(b1-4)GlcNAc(b1-6)[Gal(b1-3)]GalNAc
# Summary of the method: as §1
# [39] = molecular target: Neu5Ac(a2-8)Neu5Ac(a2-3)Gal(b1-3)GalNAc(b1-4)[Neu5Ac(a2-8)Neu5Ac(a2-3)]Gal(b1-4)Glc
# Summary of the method: as §1
# [40] = molecular target: Neu5Ac(a2-8)Neu5Ac(a2-8)Neu5Ac(a2-3)[Gal(b1-3)GalNAc(b1-4)]Gal(b1-4)Glc
# Summary of the method: as §1
# [41] = molecular target: Neu5Ac(b2-6)Gal(b1-4)GlcNAc
# Summary of the method: as §1
# [42] = molecular target: Neu5Gc(a2-3)Gal(b1-4)GlcNAc
# Summary of the method: as §1
binder,measurement,setting,value
"ECA (Erythrina cristagalli), P83410 (protein) VETISFSFSEFEPGNDNLTLQGAALITQSGVLQLTKINQNGMPAWDSTGRTLYTKPVHMWDSTTGTVASFETRFSFSIEQPYTRPLPADGLVFFMGPTKSKPAQGYGYLGVFNNSKQDNSYQTLAVEFDTFSNPWDPPQVPHIGIDVNSIRSIKTQPFQLDNGQVANVVIKYDAPSKILHVVLVYPSSGAIYTIAEIVDVKQVLPDWVDVGLSGATGAQRDAAETHDVYSWSFQASLPE",glycan array binding signal (z-score),[1],-0.125
same,glycan array binding signal (z-score),[2],-0.309
same,glycan array binding signal (z-score),[3],0.542
same,glycan array binding signal (z-score),[4],-0.123
same,glycan array binding signal (z-score),[5],-0.485
same,glycan array binding signal (z-score),[6],-0.455
same,glycan array binding signal (z-score),[7],-0.399
same,glycan array binding signal (z-score),[8],-0.226
same,glycan array binding signal (z-score),[9],-0.517
same,glycan array binding signal (z-score),[10],10.5
same,glycan array binding signal (z-score),[11],-0.325
same,glycan array binding signal (z-score),[12],-0.491
same,glycan array binding signal (z-score),[13],-0.234
same,glycan array binding signal (z-score),[14],3.88
same,glycan array binding signal (z-score),[15],0.699
same,glycan array binding signal (z-score),[16],4.58
same,glycan array binding signal (z-score),[17],1.81
same,glycan array binding signal (z-score),[18],4.2
same,glycan array binding signal (z-score),[19],4.88
same,glycan array binding signal (z-score),[20],5.59
same,glycan array binding signal (z-score),[21],5.39
same,glycan array binding signal (z-score),GalNAc(a1-3)GalNAc,-0.186
same,glycan array binding signal (z-score),GalNAc(b1-3)Gal,-0.272
same,glycan array binding signal (z-score),GalNAc3S(b1-4)GlcNAc3S,-0.509
same,glycan array binding signal (z-score),Glc(a1-4)Glc,-0.148
same,glycan array binding signal (z-score),[22],3.72
same,glycan array binding signal (z-score),[23],3.4
same,glycan array binding signal (z-score),[24],0.151
same,glycan array binding signal (z-score),[25],-0.412
same,glycan array binding signal (z-score),GlcNAc(b1-3)GalNAc,-0.366
same,glycan array binding signal (z-score),[26],-0.277
same,glycan array binding signal (z-score),[27],-0.228
same,glycan array binding signal (z-score),[28],-0.243
same,glycan array binding signal (z-score),Man(a1-2)Man(a1-3)Man,-0.285
same,glycan array binding signal (z-score),[29],-0.091
same,glycan array binding signal (z-score),[30],1.29
same,glycan array binding signal (z-score),[31],-0.177
same,glycan array binding signal (z-score),[32],-0.269
same,glycan array binding signal (z-score),[33],7.35
same,glycan array binding signal (z-score),[34],-0.407
same,glycan array binding signal (z-score),[35],0.567
same,glycan array binding signal (z-score),Neu5Ac(a2-6)Gal,-0.208
same,glycan array binding signal (z-score),[36],-0.578
same,glycan array binding signal (z-score),[37],5.2
same,glycan array binding signal (z-score),[38],0.104
same,glycan array binding signal (z-score),[39],-0.352
same,glycan array binding signal (z-score),[40],0.194
same,glycan array binding signal (z-score),[41],-0.088
same,glycan array binding signal (z-score),[42],-0.327
